# Measured values as given in PubChem BioAssay (EPA / NIEHS).
# Calls of active or inactive are those of the source. The calls were made as follows: active = hit-call score of the fitted dose curve at least 0.9, where 1 is the maximum; inactive = score below 0.9.
# Key:
# [1] = ATG_CRE_CIS: Attagene CIS-FACTORIAL HepG2 Assay for human cAMP Responsive Element (CRE) binding protein 3 (AID 2282926); conditions: HepG2 CRE cis-reporter, Attagene multiplexed mRNA; actives raise or lower the signal
# In short: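 Liver-derived HepG2, transfected with a CRE-containing reporter panel, exposed 24 h; transcript levels sized and quantified by capillary electrophoresis of labelled amplicons; signal changes either way referenced to vehicle.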
# [2] = molecular target: CCAAT/enhancer-binding protein beta (Homo sapiens) (UniProt P17676); test: ATG_C_EBP_CIS: Attagene CIS-FACTORIAL HepG2 Assay for human CCAAT/Enhancer Binding Protein (C/EBP) beta (AID 2282927); conditions: HepG2 Attagene cis-factorial transcription factor reporter; actives raise or lower the signal
# In short: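 Transiently transfected HepG2 (MRTU library, endogenous TF-driven promoters); 24 h dosing; total RNA → oligo(dT) RT → PCR → 6-FAM primer extension → HpaI digest → CE; fit bidirectionally vs DMSO.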
# [3] = ATG_CMV_CIS: Attagene CIS-FACTORIAL HepG2 Assay for human CMV (Internal Marker) (AID 2282928); conditions: HepG2 CMV promoter reporter, transcription factor profiling; actives raise or lower the signal;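 also: endpoint acts as a background internal control marker rather than a target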
# In short: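 Bidirectional fits against DMSO are applied to reporter mRNA, read by RT-PCR with capillary electrophoresis, from HepG2 cells exposed 24 h. The endpoint serves as an internal CMV background marker within the cis-factorial reporter panel.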
# [4] = ATG_DR4_LXR_CIS: Attagene CIS-FACTORIAL HepG2 Assay for human Liver X Receptor (LXR), DR4 submotif (AID 2282929); conditions: HepG2 Attagene DR4 cis-reporter, mRNA transcription; actives raise or lower the signal
# In short: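 Total RNA from 24 h-treated, MRTU-transfected HepG2 cells underwent reverse transcription, PCR, fluorescent primer extension and restriction digestion before capillary electrophoresis. Both increases and decreases in reporter signal were fitted against DMSO.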
# [5] = molecular target: Aryl hydrocarbon receptor (Homo sapiens) (UniProt P35869); test: ATG_Ahr_CIS: Attagene CIS-FACTORIAL HepG2 Assay for human Aryl Hydrocarbon Receptor (Ahr) (AID 2282930); conditions: HepG2 AhR cis-factorial reporter transcription; actives raise or lower the signal
# In short: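 Read-out: reporter mRNA quantified by RT-PCR with fluorescent primer extension and capillary electrophoresis. Human HepG2 liver cells carried transfected cis-promoter reporter units and were exposed to chemical for 24 h; gain or loss fitted relative to DMSO.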
# [6] = ATG_AP_1_CIS: Attagene CIS-FACTORIAL HepG2 Assay for human Activator Protein 1 (AP-1) (AID 2282931); conditions: HepG2 Attagene cis-factorial AP-1 reporter mRNA; actives raise or lower the signal
# In short: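 HepG2, transient cis-reporter transfection; 24 h; readout RT-PCR/CE fluorescence; DMSO baseline, gain and loss fitted.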
# [7] = ATG_BRE_CIS: Attagene CIS-FACTORIAL HepG2 Assay for human Bone Morphogenetic Protein (BMP) Response Element (BRE) (AID 2282933); conditions: HepG2 BMP response element reporter, Attagene transcription factor profiling; actives raise or lower the signal
# In short: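 Read-out: reporter mRNA induction quantified by RT-PCR and capillary electrophoresis after 24 h chemical exposure of transfected HepG2 cells. Endogenous factor activity on the BMP response element; gain or loss fitted against DMSO baseline.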
# [8] = molecular target: Transcription factor E2F1 (Homo sapiens) (UniProt Q01094); test: ATG_E2F_CIS: Attagene CIS-FACTORIAL HepG2 Assay for human E2F Transcription Factor 1 (AID 2282935); conditions: HepG2 Attagene cis-reporter, E2F reporter RNA transcripts; actives raise or lower the signal
# In short: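 Liver-derived HepG2 cells expressing transfected promoter-driven reporter units received test chemical for 24 hours. Signal gains or losses were fitted bidirectionally against DMSO.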
# [9] = ATG_E_Box_CIS: Attagene CIS-FACTORIAL HepG2 Assay for human Enhancer Box (E-box) (AID 2282936); conditions: HepG2 E-box cis-reporter transcription, actives raise or lower the signal
# In short: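 In this cell-based setup, HepG2 cells bearing transfected promoter-driven reporter units were exposed to chemicals for 24 h; reporter transcripts were amplified, 6-FAM-labelled, cut with HpaI and sized by capillary electrophoresis.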
# [10] = ATG_M_61_CIS: Attagene CIS-FACTORIAL HepG2 Assay for M61 Transcription Factor (Internal Marker) (AID 2282937); conditions: HepG2 Attagene CIS-FACTORIAL M61 internal marker reporter; actives raise or lower the signal
# In short: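 Transfect HepG2 with MRTUs; dose 24 h; isolate RNA; reverse-transcribe with DNase I treatment; PCR-amplify, FAM-label and cut with HpaI for 2 h at 37 C; resolve by CE. Bidirectional fitting against DMSO.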
# [11] = ATG_EGR_CIS: Attagene CIS-FACTORIAL HepG2 Assay for human Early Growth Response 1 (EGR1) (AID 2282938); conditions: HepG2 Attagene CIS-FACTORIAL EGR reporter mRNA; actives raise or lower the signal
# In short: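 After a 24 h treatment of transiently transfected HepG2 cells, total RNA was reverse-transcribed and reporter sequences PCR-amplified, labelled and run on capillary electrophoresis. Reporters sit under cis-regulatory promoters sensing endogenous factors.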
# [12] = ATG_M_19_CIS: Attagene CIS-FACTORIAL HepG2 Assay for M19 Transcription Factor (Internal Marker) (AID 2282939); conditions: HepG2 Attagene CIS-FACTORIAL M19 internal marker reporter; actives raise or lower the signal
# In short: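 Readout: fluorescent reporter-transcript fragments by capillary electrophoresis after RT-PCR. Human HepG2 liver cells carried transfected MRTU constructs reporting endogenous transcription-factor activity; exposure 24 h. Gain or loss of signal fitted relative to DMSO.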
# [13] = ATG_Ets_CIS: Attagene CIS-FACTORIAL HepG2 Assay for human Erythroblast Transformation Specific (ETS) (AID 2282941); conditions: HepG2 ETS cis-reporter transcription, actives raise or lower the signal
# In short: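 Endogenous transcription factor activity read as reporter mRNA via RT-PCR and capillary electrophoresis, with gain or loss fitted bidirectionally against DMSO. Human HepG2 liver cells, transiently transfected CIS reporter constructs, 24 h exposure.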
# [14] = molecular target: Hepatocyte nuclear factor 3-beta (Homo sapiens) (UniProt Q9Y261); test: ATG_FoxA2_CIS: Attagene CIS-FACTORIAL HepG2 Assay for human Forkhead box A2 (FOXA2) (AID 2282942); conditions: HepG2 cis-reporter transcription factor activity, 24 h; actives raise or lower the signal
# In short: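 24 h dosing of HepG2 bearing cis-reporter constructs; mRNA readout by RT-PCR/CE fluorescence; bidirectional fit, DMSO baseline.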
# [15] = ATG_FoxO_CIS: Attagene CIS-FACTORIAL HepG2 Assay for human Forkhead box O (FoxO) (AID 2282943); conditions: HepG2 Attagene cis-reporter, FoxO element, mRNA; actives raise or lower the signal
# In short: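 Read-out: fluorescence of 6-FAM-labelled reporter cDNA fragments resolved by capillary electrophoresis. Transiently transfected HepG2 cells were dosed for 24 h; activity fitted in both directions relative to DMSO controls.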
# [16] = ATG_GATA_CIS: Attagene CIS-FACTORIAL HepG2 Assay for human GATA Binding Protein (AID 2282944); conditions: HepG2 GATA cis-element reporter, Attagene multiplex mRNA; actives raise or lower the signal
# In short: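 Read-out: fluorescent reporter mRNA fragments resolved by capillary electrophoresis after RT-PCR. Human liver HepG2 cells carried transiently transfected cis-regulated reporter constructs; chemicals incubated 24 h; gain or loss of signal fitted relative to DMSO.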
# [17] = ATG_GLI_CIS: Attagene CIS-FACTORIAL HepG2 Assay for human Zinc Finger Protein GLI1 (AID 2282945); conditions: HepG2, Attagene cis-factorial reporter mRNA, GLI element; actives raise or lower the signal
# In short: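 Transiently transfected HepG2 cells report endogenous transcription factor activity via cis-element-driven reporter units. After 24 h compound exposure, reporter mRNA was measured by RT-PCR with capillary electrophoresis; bidirectional fitting against DMSO baseline.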
# [18] = ATG_AP_2_CIS: Attagene CIS-FACTORIAL HepG2 Assay for human Activator Protein 2 (AP-2) (AID 2282932); conditions: HepG2 AP-2 cis-reporter, Attagene transcription factor profiling; actives raise or lower the signal
# In short: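 Liver-derived HepG2 line, cis-reporter system measuring endogenous factors; 24 h dosing; reporter mRNA detected by fluorescent RT-PCR and capillary electrophoresis.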
# [19] = ATG_ERE_CIS: Attagene CIS-FACTORIAL HepG2 Assay for Estrogen Response Element (ERE) (AID 2282940); conditions: HepG2 ERE cis-reporter, Attagene RNA transcript; actives raise or lower the signal
# In short: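 Readout: reporter mRNA induction by RT-PCR, FAM-labelled primer extension, HpaI digestion and capillary electrophoresis, 24 h after dosing transfected HepG2 cells. Endogenous transcription factors act on cis-element-regulated reporters. Gain or loss fitted against DMSO.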
# [20] = molecular target: Retinoic acid receptor alpha (Homo sapiens) (UniProt P10276); test: ATG_DR5_RAR_CIS: Attagene CIS-FACTORIAL HepG2 Assay for human Retinoic Acid Receptor Alpha (RARE), DR5 submotif (AID 2282934); conditions: HepG2 Attagene cis-factorial RARE DR5 reporter, mRNA; actives raise or lower the signal
# In short: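 Read-out: DR5-driven reporter transcript measured by RT-PCR, 6-FAM primer extension, HpaI digest and capillary electrophoresis. Human HepG2 liver cells carry transiently transfected cis-element reporter constructs; dosing lasts 24 h. Gain or loss of signal fitted against DMSO baseline.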
# CCAAT/enhancer-binding protein beta (Homo sapiens), sequence (P17676 whole entry, looked up): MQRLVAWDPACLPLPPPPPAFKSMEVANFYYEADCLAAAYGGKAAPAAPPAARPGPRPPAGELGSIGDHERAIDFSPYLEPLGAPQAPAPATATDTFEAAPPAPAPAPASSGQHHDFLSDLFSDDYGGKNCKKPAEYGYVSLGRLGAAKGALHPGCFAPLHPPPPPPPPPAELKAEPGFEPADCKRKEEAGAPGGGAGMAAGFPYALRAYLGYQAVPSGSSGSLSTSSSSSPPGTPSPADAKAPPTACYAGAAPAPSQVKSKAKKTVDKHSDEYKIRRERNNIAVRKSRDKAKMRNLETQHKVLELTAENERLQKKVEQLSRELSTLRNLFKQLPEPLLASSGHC
# Hepatocyte nuclear factor 3-beta (Homo sapiens), sequence (Q9Y261 whole entry, looked up): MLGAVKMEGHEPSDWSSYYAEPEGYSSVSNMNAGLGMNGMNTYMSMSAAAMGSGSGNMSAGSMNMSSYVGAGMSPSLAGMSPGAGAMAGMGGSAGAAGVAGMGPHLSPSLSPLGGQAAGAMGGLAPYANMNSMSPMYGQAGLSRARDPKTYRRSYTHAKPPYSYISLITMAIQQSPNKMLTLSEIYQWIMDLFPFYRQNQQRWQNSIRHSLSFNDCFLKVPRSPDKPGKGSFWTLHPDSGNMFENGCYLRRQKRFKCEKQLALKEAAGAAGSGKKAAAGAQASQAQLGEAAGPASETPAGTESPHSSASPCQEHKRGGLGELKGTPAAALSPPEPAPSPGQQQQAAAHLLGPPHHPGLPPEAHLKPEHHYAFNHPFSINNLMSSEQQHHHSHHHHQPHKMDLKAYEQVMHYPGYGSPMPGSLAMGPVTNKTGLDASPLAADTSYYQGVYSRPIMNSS
# Transcription factor E2F1 (Homo sapiens), sequence (Q01094 whole entry, looked up): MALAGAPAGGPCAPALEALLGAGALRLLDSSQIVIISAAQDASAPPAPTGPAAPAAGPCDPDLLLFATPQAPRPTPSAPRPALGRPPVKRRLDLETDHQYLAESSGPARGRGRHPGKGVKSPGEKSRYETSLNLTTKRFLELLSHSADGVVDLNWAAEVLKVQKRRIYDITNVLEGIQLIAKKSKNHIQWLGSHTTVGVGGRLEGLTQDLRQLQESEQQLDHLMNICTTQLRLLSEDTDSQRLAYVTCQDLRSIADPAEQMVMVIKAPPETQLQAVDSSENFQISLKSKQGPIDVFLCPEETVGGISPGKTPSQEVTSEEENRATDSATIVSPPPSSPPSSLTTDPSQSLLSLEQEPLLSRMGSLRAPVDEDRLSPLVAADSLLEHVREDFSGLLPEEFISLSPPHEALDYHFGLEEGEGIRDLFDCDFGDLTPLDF
# Aryl hydrocarbon receptor (Homo sapiens), sequence (P35869 whole entry, looked up): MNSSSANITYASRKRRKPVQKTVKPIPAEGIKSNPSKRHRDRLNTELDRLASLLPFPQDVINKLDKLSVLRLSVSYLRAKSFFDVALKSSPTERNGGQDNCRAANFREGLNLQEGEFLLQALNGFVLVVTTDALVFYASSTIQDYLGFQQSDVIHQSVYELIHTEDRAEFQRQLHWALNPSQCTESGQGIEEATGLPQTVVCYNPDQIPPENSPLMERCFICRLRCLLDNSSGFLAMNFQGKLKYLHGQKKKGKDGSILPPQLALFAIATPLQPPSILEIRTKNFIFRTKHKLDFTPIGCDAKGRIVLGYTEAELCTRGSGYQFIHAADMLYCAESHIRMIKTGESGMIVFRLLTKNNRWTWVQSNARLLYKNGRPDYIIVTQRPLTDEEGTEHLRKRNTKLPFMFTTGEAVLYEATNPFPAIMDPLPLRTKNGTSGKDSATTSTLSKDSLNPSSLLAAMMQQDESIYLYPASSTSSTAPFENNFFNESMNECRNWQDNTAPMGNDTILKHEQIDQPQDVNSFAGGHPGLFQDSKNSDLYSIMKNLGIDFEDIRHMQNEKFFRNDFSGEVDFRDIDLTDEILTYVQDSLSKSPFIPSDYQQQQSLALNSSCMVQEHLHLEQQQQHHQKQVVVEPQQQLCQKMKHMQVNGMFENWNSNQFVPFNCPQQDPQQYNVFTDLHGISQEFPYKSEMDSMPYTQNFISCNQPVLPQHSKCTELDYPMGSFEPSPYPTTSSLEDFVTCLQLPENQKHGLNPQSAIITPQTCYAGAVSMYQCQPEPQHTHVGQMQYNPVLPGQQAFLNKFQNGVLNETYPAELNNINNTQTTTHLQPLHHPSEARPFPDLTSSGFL
# Retinoic acid receptor alpha (Homo sapiens), sequence (P10276 whole entry, looked up): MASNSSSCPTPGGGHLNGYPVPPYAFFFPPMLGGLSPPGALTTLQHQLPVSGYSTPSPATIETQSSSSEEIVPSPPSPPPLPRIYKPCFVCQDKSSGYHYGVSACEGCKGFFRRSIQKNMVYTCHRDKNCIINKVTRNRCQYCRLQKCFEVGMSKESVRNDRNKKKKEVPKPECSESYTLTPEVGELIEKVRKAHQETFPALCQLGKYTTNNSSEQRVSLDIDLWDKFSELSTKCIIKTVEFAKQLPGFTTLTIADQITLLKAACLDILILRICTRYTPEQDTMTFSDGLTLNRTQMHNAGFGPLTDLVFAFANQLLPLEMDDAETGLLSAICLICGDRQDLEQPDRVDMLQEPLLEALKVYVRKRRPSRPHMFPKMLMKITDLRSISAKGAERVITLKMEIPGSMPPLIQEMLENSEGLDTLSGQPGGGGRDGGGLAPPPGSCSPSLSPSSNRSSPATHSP
compound,measurement,setting,value
C=CCOc1nc(OCC=C)nc(OCC=C)n1,outcome,[1],inactive
same,outcome,[2],inactive
same,AC50,[3],42.9 µM (active)
same,outcome,[4],inactive
same,outcome,[5],inactive
same,outcome,[6],inactive
same,outcome,[7],inactive
same,outcome,[8],inactive
same,outcome,[9],inactive
same,outcome,[10],inactive
same,outcome,[11],inactive
same,outcome,[12],inactive
same,outcome,[13],inactive
same,outcome,[14],inactive
same,outcome,[15],inactive
same,outcome,[16],inactive
same,outcome,[17],inactive
Nc1ccc(F)c([N+](=O)[O-])c1,outcome,[1],inactive
same,outcome,[2],inactive
same,outcome,[3],inactive
same,outcome,[4],inactive
same,outcome,[5],inactive
same,outcome,[18],inactive
same,outcome,[7],inactive
same,outcome,[8],inactive
same,outcome,[9],inactive
same,outcome,[10],inactive
same,outcome,[11],inactive
same,outcome,[19],inactive
same,outcome,[13],inactive
same,outcome,[14],inactive
same,outcome,[15],inactive
same,outcome,[16],inactive
same,outcome,[17],inactive
CN1Cc2c(N)cccc2C(c2ccccc2)C1 (configuration not stated),outcome,[1],inactive
same,outcome,[2],inactive
same,outcome,[3],inactive
same,outcome,[4],inactive
same,AC50,[5],59.1 µM (active)
same,outcome,[7],inactive
same,outcome,[20],inactive
same,outcome,[8],inactive
same,outcome,[9],inactive
same,outcome,[10],inactive
same,outcome,[11],inactive
same,outcome,[12],inactive
same,outcome,[13],inactive
same,outcome,[14],inactive
same,outcome,[16],inactive
same,outcome,[17],inactive
CSc1nnc(C(C)(C)C)c(=O)[nH]1,outcome,[1],inactive
same,outcome,[2],inactive
same,outcome,[3],inactive
same,outcome,[4],inactive
same,outcome,[5],inactive
same,outcome,[6],inactive
same,outcome,[7],inactive
same,outcome,[8],inactive
same,outcome,[9],inactive
same,outcome,[10],inactive
same,outcome,[11],inactive
same,outcome,[19],inactive
same,outcome,[13],inactive
same,outcome,[14],inactive
same,outcome,[16],inactive
same,outcome,[17],inactive
CCCCCCCCCCN,outcome,[1],inactive
same,outcome,[2],inactive
same,outcome,[3],inactive
same,outcome,[4],inactive
same,outcome,[5],inactive
same,outcome,[18],inactive
same,outcome,[7],inactive
same,outcome,[20],inactive
same,outcome,[8],inactive
same,outcome,[9],inactive
same,outcome,[10],inactive
same,outcome,[11],inactive
same,outcome,[12],inactive
same,outcome,[14],inactive
same,outcome,[15],inactive
same,outcome,[16],inactive
same,outcome,[17],inactive
CCCCN,outcome,[1],inactive
same,outcome,[2],inactive
same,outcome,[3],inactive
same,outcome,[4],inactive
same,outcome,[5],inactive
same,outcome,[6],inactive
same,outcome,[8],inactive
same,outcome,[9],inactive
same,outcome,[10],inactive
same,outcome,[11],inactive
same,outcome,[12],inactive
same,outcome,[19],inactive
same,outcome,[13],inactive
same,outcome,[14],inactive
same,outcome,[15],inactive
same,outcome,[16],inactive
same,outcome,[17],inactive
C=C[Si](OCC)(OCC)OCC,outcome,[1],inactive
same,outcome,[2],inactive
same,outcome,[3],inactive
same,outcome,[4],inactive
same,outcome,[5],inactive
same,outcome,[18],inactive
same,outcome,[7],inactive
same,outcome,[8],inactive
same,outcome,[9],inactive
same,outcome,[10],inactive
same,outcome,[11],inactive
same,outcome,[12],inactive
same,outcome,[13],inactive
same,outcome,[14],inactive
same,outcome,[15],inactive
same,outcome,[16],inactive
same,outcome,[17],inactive
